# Source: PubChem BioAssay (Tox21)
# Unmarked numbers belong to inactive results. Inconclusive results are not listed. Entries that show only a call come without a potency. The source made the active and inactive calls. Unless noted, the call rests on the fitted dose curve.
# Key:
# [1] = Nuclear factor erythroid 2-related factor 2/antioxidant responsive element (Nrf2/ARE) small molecule agonists: qHTS cell viability counter screen in human keratinocytes (AID 1919968; active means well fitted curve in the direction sought with a large enough effect in the repeat runs; an effect the other way counts as inactive or inconclusive; further: nearly all actives have a fitted effect of over 55% in size; further: potency means the concentration at half of the fitted maximal effect)
# Method in brief: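 Fluorescence read-out from CellTiter-Fluor after 1 h at 37 C. Wells held HaCaT-derived ARE-luciferase reporter cells (1,500/well) treated 23 h with DMSO-dissolved compounds. Run in the same wells as the luciferase agonist read.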
# [2] = Nuclear factor erythroid 2-related factor 2/antioxidant responsive element (Nrf2/ARE) small molecule agonists: luciferase reporter gene qHTS assay in human keratinocytes (AID 1919969); further: nearly all actives have a fitted effect of over 35% in size; further: potency means the concentration at half of the fitted maximal effect
# [3] = biological target: Gonadotropin-releasing hormone receptor (Homo sapiens) (UniProt P30968); test: Human gonadotropin-releasing hormone receptor (GnRHR) small molecule agonists, calcium flux assay in GnRHR-HEK293 cells (AID 1920063); further: nearly all actives have a fitted effect of over 35% in size; further: potency means the concentration at half of the fitted maximal effect
# Method in brief: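 Calcium-dye fluorescence, Ex/Em=480/540, recorded every 1 sec over 3 min after compound addition to GnRHR-HEK293 cells. Cells had been seeded 18 hours earlier and dye-loaded for 1 hour at 37 C. Fifteen concentrations, triplicates.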
# [4] = biological target: KiSS-1 receptor (Homo sapiens) (UniProt Q969F8); test: Human kisspeptin (KISS1R) small molecule agonists, calcium flux assay in KISS1R-HEK293 cells (AID 1920064; active means well fitted curve in the direction sought with a large enough effect in the repeat runs; an effect the other way counts as inactive or inconclusive)
# Method in brief: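 Calcium flux read-out: kinetic fluorescence at Ex/Em=480/540, 1 s intervals over 3 min, after pin-tool compound addition to dye-loaded KISS1R-HEK293 cells. Fifteen concentrations, triplicates.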
# [5] = p53 small molecule agonists, cell-based qHTS assay with rat liver microsomes: qHTS cell viability counter screen (AID 1963580); further: nearly all actives have a fitted effect of over 45% in size
# Method in brief: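 After the beta-lactamase ratio was read, CellTiter-Glo was added to the same wells and luminescence measured at 30 min; cells had been treated 16 h at 37 C with compounds, rat liver microsomes and NADPH (0.5 mg/mL final each).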
# [6] = biological target: 5-hydroxytryptamine receptor 2A (Homo sapiens) (UniProt P28223); test: 5-hydroxytryptamine receptor 2A (HTR2A) small molecule antagonists, cell-based qHTS assay (AID 1963586); further: nearly all actives have a fitted effect of over 45% in size
# Method in brief: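 CHO cells stably expressing human HTR2A were plated for 18 h at 37 C, then loaded with calcium dye for 1 h. Compounds were preincubated 5 min at room temperature before DOI (4 nM solution) was added. Kinetic fluorescence was read for 3 min.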
# [7] = biological target: Muscarinic acetylcholine receptor M1 (Homo sapiens) (UniProt P11229); test: Cholinergic receptor muscarinic 1 (CHRM1) small molecule antagonists, cell-based qHTS assay (AID 1963588); further: nearly all actives have a fitted effect of over 40% in size; further: potency means the concentration at half of the fitted maximal effect
# Method in brief: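 Compounds were tested at 15 concentrations in three independent runs. Dye-loaded CHRM1-CHO cells were exposed 5 min at room temperature before stimulation by acetylcholine added at 50nM. Intracellular calcium was read kinetically on FDSS for 3 min.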
# [8] = biological target: Muscarinic acetylcholine receptor M1 (Homo sapiens) (UniProt P11229); test: Cholinergic receptor muscarinic 1 (CHRM1) small molecule agonists, cell-based qHTS assay (AID 1963589); further: nearly all actives have a fitted effect of over 35% in size
# Method in brief: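 Calcium flux read-out: kinetic fluorescence at 1 sec intervals after pin-tool compound addition to dye-loaded CHRM1-CHO cells (human M1). Agonist mode; 15 concentrations tested in triplicate independent runs.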
# [9] = cAMP Responsive Elements (CRE) small molecule agonists, cell-based qHTS assay (AID 1963590)
# Method in brief: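 Beta-lactamase reporter readout: LiveBLAzer B/G FRET substrate, 2 h at room temperature, added after 3 h compound treatment of CRE-bla HEK 293T cells at 37 C/5% CO2.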
# [10] = cAMP Responsive Elements (CRE) small molecule antagonists, cell-based qHTS assay (AID 1963591; active means well fitted inhibition curve with a large enough effect in the signal ratio in the repeat runs, not every such curve was filed as active; the % refers to the signal ratio)
# Method in brief: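 HEK293T CRE-bla; 18 h preincubation; compound pin-transfer; NKH477 0.25 uM final, 3 h, 37 C; LiveBLAzer FRET substrate 2 h RT.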
# [11] = biological target: Beta-2 adrenergic receptor (Homo sapiens) (UniProt P07550); test: Adrenergic beta2 receptor (ADRB2) small molecule antagonists, cell-based qHTS assay (AID 1963592); further: series mostly up to about 92 µM; nearly all actives have a fitted effect of over 50% in size
# Method in brief: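 Assay format: CHO-ADRB2 cells, 18-20hr seeding at 37C/5% CO2, then compound plus 1nM isoproterenol agonist mix for 0.5hr RT. Homogeneous time-resolved fluorescence cAMP detection after 1hr, expressed as 665/615 nm ratio.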
# [12] = biological target: Beta-2 adrenergic receptor (Homo sapiens) (UniProt P07550); test: Adrenergic beta2 receptor (ADRB2) small molecule agonists, cell-based qHTS assay (AID 1963593);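 further: CHO cells stably overexpressing human ADRB2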
# Method in brief: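 CHO cells stably over-expressing ADRB2 were plated overnight at 37C, then dosed with compounds plus a stimulation mix containing 100uM IBMX and 25uM Ro-20-1724 for 0.5hr at room temperature. cAMP was measured by HTRF competition, 1hr.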
# [13] = biological target: D(2) dopamine receptor (Homo sapiens) (UniProt P14416); test: Dopamine D2 receptor (DRD2) small molecule antagonists, cell-based qHTS assay (AID 1963595; active means well fitted inhibition curve with a large enough effect in the signal ratio in the repeat runs, with a control signal flat; the % refers to the signal ratio; further: potency means the concentration at half of the fitted maximal effect)
# Method in brief: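 HEK293 cells stably expressing DRD2, preincubated with 0.1 mM Ro20-1724 and compounds 10 min, were stimulated with 200 nM NKH477 plus 12 nM quinpirole for 30 min at room temperature; cAMP measured by HTRF (665/620 nm).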
# [14] = p53 small molecule agonists, cell-based qHTS assay: qHTS cell viability counter screen (AID 1963581); further: nearly all actives have a fitted effect of over 45% in size; further: potency means the concentration at half of the fitted maximal effect
# Method in brief: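 Cytotoxicity read-out: ATP-based luminescence (CellTiter-Glo, 30 min RT) measured in the same wells as the p53 reporter assay, HCT-116 p53RE-bla cells, 16 h compound exposure at 37 C.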
# [15] = biological target: D(2) dopamine receptor (Homo sapiens) (UniProt P14416); test: Dopamine D2 receptor (DRD2) small molecule agonists, cell-based qHTS assay (AID 1963594); further: nearly all actives have a fitted effect of over 35% in size
# Method in brief: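 HEK293 cells stably expressing human DRD2, pre-treated with PDE inhibitor Ro20-1724 (0.1 mM final) and compound 10 min at room temperature, then stimulated with NKH477 (200nM […]) for 30 min. cAMP read by HTRF (665/620 nm).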
# [16] = G protein-coupled receptor (GPCR) small molecule agonists, calcium flux assay: HEK293 wild type cell line counter screen (AID 1920065)
# Method in brief: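 Agonist mode; 18 h seeding at 37 C, 1 h dye load at 37 C; compounds pinned from DMSO, ATP as positive control; kinetic fluorescence 480/540 nm, 3 min, 1 s reads; 15 concentrations, triplicate.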
# [17] = p53 small molecule agonists, cell-based qHTS assay with human liver microsomes: qHTS cell viability counter screen (AID 1963579); further: nearly all actives have a fitted effect of over 45% in size; further: potency means the concentration at half of the fitted maximal effect
# Method in brief: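 p53RE-bla cells, 4,000/well, dosed 5 hours after plating, with human liver microsomes (0.5 mg/mL final) plus NADPH (0.5 mg/mL final), 16 hours at 37 C. Viability read as CellTiter-Glo luminescence after 30 min at room temperature.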
# [18] = biological target: 5-hydroxytryptamine receptor 2A (Homo sapiens) (UniProt P28223); test: 5-hydroxytryptamine receptor 2A (HTR2A) small molecule agonists, cell-based qHTS assay (AID 1963587); further: nearly all actives have a fitted effect of over 30% in size
# Method in brief: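 CHO cells stably expressing human HTR2A, plated 18 h, loaded with calcium dye 1 h at 37 C. Agonist mode: compounds added and intracellular calcium fluorescence recorded kinetically for 2 min at 1 sec intervals.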
# [19] = p53 small molecule agonists, cell-based qHTS assay with rat liver microsomes (AID 1963578)
# Method in brief: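 p53RE-bla cells, 4,000/well, pre-incubated 5 h, then given compounds plus rat liver microsomes (0.5 mg/mL final) and NADPH (0.5 mg/mL final). Incubation 16 h at 37 C; beta-lactamase reporter read by LiveBLAzer fluorescence after 2 h at room temperature.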
# [20] = p53 small molecule agonists, cell-based qHTS assay (AID 1963582; active means well fitted activation curve with a large enough effect in the signal ratio in the repeat runs, not every such curve was filed as active; the % refers to the signal ratio)
# Method in brief: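 Fluorescence intensity read-out of a beta-lactamase reporter under a p53 response element. Cells were exposed to DMSO-dissolved compounds for 16 h at 37 C, then developed with FRET substrate for 2 h at RT.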
# Sequence of Gonadotropin-releasing hormone receptor (Homo sapiens) (P30968 whole entry, looked up): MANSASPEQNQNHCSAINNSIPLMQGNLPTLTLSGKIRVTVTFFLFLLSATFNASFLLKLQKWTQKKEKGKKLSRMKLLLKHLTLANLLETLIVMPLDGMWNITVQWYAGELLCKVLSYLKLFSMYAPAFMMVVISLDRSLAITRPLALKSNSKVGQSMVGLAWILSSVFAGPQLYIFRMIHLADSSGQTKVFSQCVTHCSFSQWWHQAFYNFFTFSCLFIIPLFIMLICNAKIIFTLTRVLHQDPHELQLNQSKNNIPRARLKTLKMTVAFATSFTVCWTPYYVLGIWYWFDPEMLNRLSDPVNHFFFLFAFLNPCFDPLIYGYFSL
# Sequence of Beta-2 adrenergic receptor (Homo sapiens) (P07550 whole entry, looked up): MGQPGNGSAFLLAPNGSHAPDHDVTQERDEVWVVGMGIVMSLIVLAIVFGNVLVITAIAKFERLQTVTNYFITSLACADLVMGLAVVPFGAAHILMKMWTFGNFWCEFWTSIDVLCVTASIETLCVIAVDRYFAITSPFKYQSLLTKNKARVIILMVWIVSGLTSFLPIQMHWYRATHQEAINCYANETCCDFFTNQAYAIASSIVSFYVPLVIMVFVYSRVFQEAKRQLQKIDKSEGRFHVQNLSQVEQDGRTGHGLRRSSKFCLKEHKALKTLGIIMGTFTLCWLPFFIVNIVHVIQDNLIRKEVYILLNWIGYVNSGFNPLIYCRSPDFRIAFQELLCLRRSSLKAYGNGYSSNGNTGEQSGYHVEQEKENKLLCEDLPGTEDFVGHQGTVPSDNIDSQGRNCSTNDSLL
# Sequence of Muscarinic acetylcholine receptor M1 (Homo sapiens) (P11229 whole entry, looked up): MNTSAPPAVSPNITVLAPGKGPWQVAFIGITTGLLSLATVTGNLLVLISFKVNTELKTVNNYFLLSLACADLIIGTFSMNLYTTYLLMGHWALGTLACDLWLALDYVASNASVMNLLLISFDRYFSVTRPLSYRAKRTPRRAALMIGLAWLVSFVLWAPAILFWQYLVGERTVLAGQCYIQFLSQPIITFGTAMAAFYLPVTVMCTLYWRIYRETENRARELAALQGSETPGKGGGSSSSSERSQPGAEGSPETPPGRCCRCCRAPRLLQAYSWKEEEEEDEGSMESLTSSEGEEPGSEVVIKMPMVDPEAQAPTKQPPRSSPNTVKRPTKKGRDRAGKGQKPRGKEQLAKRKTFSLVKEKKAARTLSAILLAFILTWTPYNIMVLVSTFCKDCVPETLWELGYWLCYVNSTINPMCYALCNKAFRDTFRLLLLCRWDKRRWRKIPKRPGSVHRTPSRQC
# Sequence of D(2) dopamine receptor (Homo sapiens) (P14416 whole entry, looked up): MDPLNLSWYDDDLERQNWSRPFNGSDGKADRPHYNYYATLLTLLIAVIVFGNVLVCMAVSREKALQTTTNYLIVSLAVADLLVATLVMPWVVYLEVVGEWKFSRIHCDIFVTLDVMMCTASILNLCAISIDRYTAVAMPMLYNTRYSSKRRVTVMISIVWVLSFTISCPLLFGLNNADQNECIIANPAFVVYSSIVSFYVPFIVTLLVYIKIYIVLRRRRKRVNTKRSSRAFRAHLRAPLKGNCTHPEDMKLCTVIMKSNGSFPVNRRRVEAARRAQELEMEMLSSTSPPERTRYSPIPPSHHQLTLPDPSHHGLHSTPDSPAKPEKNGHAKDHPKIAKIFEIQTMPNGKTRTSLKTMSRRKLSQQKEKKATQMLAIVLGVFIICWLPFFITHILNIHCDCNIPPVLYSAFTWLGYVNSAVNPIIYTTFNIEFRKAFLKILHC
# Sequence of KiSS-1 receptor (Homo sapiens) (Q969F8 whole entry, looked up): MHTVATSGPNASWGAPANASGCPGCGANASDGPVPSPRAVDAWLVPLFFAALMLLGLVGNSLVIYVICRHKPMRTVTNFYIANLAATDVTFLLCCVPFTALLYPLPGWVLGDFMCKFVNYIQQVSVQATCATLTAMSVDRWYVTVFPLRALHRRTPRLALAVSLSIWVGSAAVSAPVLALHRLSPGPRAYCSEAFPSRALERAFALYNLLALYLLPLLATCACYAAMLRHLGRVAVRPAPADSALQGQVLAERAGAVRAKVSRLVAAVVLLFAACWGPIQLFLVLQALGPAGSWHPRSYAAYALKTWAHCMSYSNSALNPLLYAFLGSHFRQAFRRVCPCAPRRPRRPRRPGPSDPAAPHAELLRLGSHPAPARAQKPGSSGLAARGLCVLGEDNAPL
# Sequence of 5-hydroxytryptamine receptor 2A (Homo sapiens) (P28223 whole entry, looked up): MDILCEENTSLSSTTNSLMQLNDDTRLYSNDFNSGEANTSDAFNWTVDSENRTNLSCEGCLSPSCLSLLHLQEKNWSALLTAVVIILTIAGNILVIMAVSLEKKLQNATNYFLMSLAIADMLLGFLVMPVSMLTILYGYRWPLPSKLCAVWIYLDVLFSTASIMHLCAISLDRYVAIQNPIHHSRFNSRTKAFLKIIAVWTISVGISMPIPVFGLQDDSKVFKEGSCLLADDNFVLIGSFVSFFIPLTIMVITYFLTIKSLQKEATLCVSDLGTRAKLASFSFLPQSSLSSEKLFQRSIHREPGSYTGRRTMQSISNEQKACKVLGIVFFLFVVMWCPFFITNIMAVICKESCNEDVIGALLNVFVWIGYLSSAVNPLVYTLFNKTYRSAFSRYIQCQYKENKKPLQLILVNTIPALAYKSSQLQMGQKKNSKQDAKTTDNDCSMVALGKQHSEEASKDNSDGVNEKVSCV
structure (smiles),measurement,setting,value
CC(C)[C@H]1CC[C@H](C)C[C@@H]1O,Potency,[1],inactive
same,Potency,[2],inactive
same,Potency,[3],inactive
same,Potency,[4],inactive
same,Potency,[5],inactive
same,Potency,[6],inactive
same,Potency,[7],inactive
same,Potency,[8],inactive
same,Potency,[9],inactive
same,Potency,[10],inactive
same,Potency,[11],inactive
same,Potency,[12],inactive
same,Potency,[13],inactive
C[C@H]1[C@@H](c2ccccc2)NC(=O)N1C,Potency,[1],inactive
same,Potency,[2],inactive
same,Potency,[3],inactive
same,Potency,[4],inactive
same,Potency,[5],inactive
same,Potency,[14],inactive
same,Potency,[6],inactive
same,Potency,[7],inactive
same,Potency,[9],inactive
same,Potency,[10],inactive
same,Potency,[11],inactive
same,Potency,[15],inactive
same,Potency,[13],inactive
CC1=C(C=O)C(C)(C)CCC1,Potency,[1],inactive
same,Potency,[2],inactive
same,Potency,[3],inactive
same,Potency,[16],inactive
same,Potency,[17],inactive
same,Potency,[5],inactive
same,Potency,[14],inactive
same,Potency,[6],inactive
same,Potency,[18],inactive
same,Potency,[7],inactive
same,Potency,[8],inactive
same,Potency,[9],inactive
same,Potency,[10],inactive
same,Potency,[11],inactive
same,Potency,[12],inactive
same,Potency,[15],inactive
same,Potency,[13],inactive
c1ccc(Sc2ccccc2)cc1,Potency,[1],inactive
same,Potency,[2],68.6 µM (active)
same,Potency,[3],inactive
same,Potency,[4],inactive
same,Potency,[14],inactive
same,Potency,[6],inactive
same,Potency,[7],inactive
same,Potency,[8],inactive
same,Potency,[9],inactive
same,Potency,[10],inactive
same,Potency,[11],inactive
same,Potency,[15],inactive
same,Potency,[13],inactive
CCCCCCCCCCCCCCCCCBr,"activity change, negative = cytotoxicity",[1],2.19% [at 19 µM]
same,"activity, positive = activation",[2],-1.2% [at 19 µM]
same,activity change,[3],"0.321% [at 11.8 µM, stronger effect = higher value]"
same,activation,[16],-0.0398% [at 11.8 µM]
same,"activity change, negative = cytotoxicity",[17],5.38% [at 13.5 µM]
same,"activity change, negative = cytotoxicity",[5],0.54% [at 13.5 µM]
same,"activity change, negative = cytotoxicity",[14],3.13% [at 13.5 µM]
same,"activity, negative = inhibition",[6],31.5% [at 12.7 µM]
same,activation,[18],0.832% [at 15.9 µM]
same,"activity, negative = inhibition",[7],7.9% [at 12.6 µM]
same,activation,[8],-0.0212% [at 15.8 µM]
same,activation,[9],-0.0773% [at 19 µM]
same,"activity change, negative = inhibition",[10],-5.99% [at 18.9 µM]
same,"activity change, negative = inhibition",[11],0.719% [at 19 µM]
same,activation,[12],8.09% [at 19 µM]
same,activation,[15],-0.0433% [at 19 µM]
same,"activity change, negative = inhibition",[13],0.232% [at 18.9 µM]
C=C1C(C)(C)[C@@]2(Cl)C(Cl)[C@]1(Cl)C(Cl)(Cl)C2(Cl)Cl (some centres not stated),Potency,[1],47.7 µM (active)
same,Potency,[2],9.51 µM (active)
same,Potency,[3],inactive
same,Potency,[4],inactive
same,Potency,[5],inactive
same,Potency,[14],40 µM (active)
same,Potency,[6],inactive
same,Potency,[7],inactive
same,Potency,[8],inactive
same,Potency,[11],inactive
same,Potency,[15],inactive
same,Potency,[13],inactive
CCCC/C=C/C=C\C=O,Potency,[1],inactive
same,Potency,[2],61.1 µM (active)
same,Potency,[3],inactive
same,Potency,[16],inactive
same,Potency,[19],inactive
same,Potency,[17],inactive
same,Potency,[5],inactive
same,Potency,[20],inactive
same,Potency,[6],inactive
same,Potency,[18],inactive
same,Potency,[7],inactive
same,Potency,[9],inactive
same,Potency,[11],inactive
same,Potency,[15],inactive
same,Potency,[13],inactive
CC=O,Potency,[1],28.6 µM (active)
same,Potency,[2],inactive
same,Potency,[3],inactive
same,Potency,[16],inactive
same,Potency,[19],inactive
same,Potency,[17],47.9 µM (active)
same,Potency,[6],inactive
same,Potency,[7],3.5 µM (active)
same,Potency,[8],inactive
same,Potency,[11],inactive
same,Potency,[15],inactive
CCCCOCCOCCOCCOCCO,Potency,[1],inactive
same,Potency,[2],inactive
same,Potency,[3],inactive
same,Potency,[16],inactive
same,Potency,[17],inactive
same,Potency,[5],inactive
same,Potency,[14],inactive
same,Potency,[18],inactive
same,Potency,[7],inactive
same,Potency,[8],inactive
same,Potency,[9],inactive
same,Potency,[10],inactive
same,Potency,[11],inactive
same,Potency,[15],inactive
same,Potency,[13],inactive
N[C@@H](CCC(=O)O)C(=O)O,Potency,[1],inactive
same,Potency,[2],inactive
same,Potency,[3],inactive
same,Potency,[16],inactive
same,Potency,[17],inactive
same,Potency,[5],inactive
same,Potency,[14],inactive
same,Potency,[6],inactive
same,Potency,[18],inactive
same,Potency,[7],inactive
same,Potency,[8],inactive
same,Potency,[10],inactive
same,Potency,[11],inactive
same,Potency,[12],inactive
same,Potency,[15],inactive
same,Potency,[13],inactive
CNCC(O)c1ccc(O)c(O)c1 (configuration not stated),Potency,[1],inactive
same,Potency,[2],inactive
same,Potency,[3],0.0425 µM (active)
same,Potency,[16],inactive
same,Potency,[19],inactive
same,Potency,[14],inactive
same,Potency,[20],inactive
same,Potency,[13],5.31 µM (active)
Cc1ccc(O)c(C(=O)c2ccccc2)c1,Potency,[1],inactive
same,Potency,[2],inactive
same,Potency,[3],inactive
same,Potency,[16],inactive
same,Potency,[14],inactive
same,Potency,[20],inactive
same,Potency,[6],inactive
same,Potency,[18],inactive
same,Potency,[8],inactive
same,Potency,[11],inactive
same,Potency,[12],inactive
same,Potency,[15],inactive
same,Potency,[13],inactive
CC(C)C(C)C,Potency,[1],inactive
same,Potency,[2],inactive
same,Potency,[3],inactive
same,Potency,[4],inactive
same,Potency,[5],inactive
same,Potency,[14],inactive
same,Potency,[6],inactive
same,Potency,[7],inactive
same,Potency,[8],inactive
same,Potency,[9],inactive
same,Potency,[10],inactive
same,Potency,[11],inactive
same,Potency,[12],inactive
same,Potency,[13],inactive
